About 83,000 compounds went through this panel and 20% of them were active in at least one assay; those are over-represented in the sample as a whole.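 Cells were grown in 96-well plates and exposed to the test compound at a single concentration for 48 hours; results are reported as percent growth, with values below 10 considered active.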 The source made the active and inactive calls.
Experiments:
Assay in all cases: NCI-60 one-dose screen, 48 h (100 = growth as untreated, 0 = no growth, -100 = all killed)
NCI-H23 lung = test system: NCI-H23 lung
NCI-H226 lung = test system: NCI-H226 lung
NCI-H322M lung = conditions: 10 µM
HOP-62 NSCLC = test system: HOP-62 NSCLC
NCI-H460 lung = test system: NCI-H460 lung
HOP-92 NSCLC = test system: HOP-92 NSCLC
NCI-H522 lung = test system: NCI-H522 lung
A549/ATCC NSCLC = test system: A549/ATCC NSCLC
786-0 renal = test system: 786-0 renal
COLO 205 colon = test system: COLO 205 colon

Measured: growth

COC1OCC(O)C(O)C1O (stereo not given)
inactive: NCI-H23 lung; 10 µM 98.3% | NCI-H226 lung; 10 µM 108% | NCI-H322M lung 99.8% | HOP-62 NSCLC; 10 µM 102% | NCI-H460 lung; 10 µM 104% | HOP-92 NSCLC; 10 µM 103% | NCI-H522 lung; 10 µM unless noted 97.5% | A549/ATCC NSCLC; 10 µM 101% | 786-0 renal; 10 µM 101% | COLO 205 colon; 10 µM 107%

O=C(O)COc1ccc(OCC(=O)O)cc1
active: NCI-H23 lung; 10 µM -0.769% | NCI-H226 lung; 10 µM -60.2% | HOP-62 NSCLC; 10 µM -15% | NCI-H460 lung; 10 µM -17.8% | HOP-92 NSCLC; 10 µM -3.9% | NCI-H522 lung; 10 µM unless noted -3.87% | 786-0 renal; 10 µM -9.28%
inactive: NCI-H322M lung 39.3% | COLO 205 colon; 10 µM 16%

CCCCCCCCCCSC(=N)N
active: COLO 205 colon; 10 µM -84%
inactive: NCI-H23 lung; 10 µM 87.4% | NCI-H226 lung; 10 µM 99.7% | HOP-62 NSCLC; 10 µM 68% | NCI-H460 lung; 10 µM 23.8% | HOP-92 NSCLC; 10 µM 21.6% | NCI-H522 lung; 10 µM unless noted 45.6% | A549/ATCC NSCLC; 10 µM 77% | 786-0 renal; 10 µM 51%

COC(=O)C1C(O)C(C)C(O)C(C)C=C(C)C2=C3C(=C(C)C(=O)c4c(O)c(c(C)c(OC(C)=O)c43)NC(=O)C(C)=C/C=C\C(C)C(O)C(C)C1O)OCO2 (stereo not given)
active: HOP-92 NSCLC; 10 µM -5.62%
inactive: NCI-H23 lung; 10 µM 107% | NCI-H226 lung; 10 µM 104% | NCI-H322M lung 140% | NCI-H460 lung; 10 µM 114% | NCI-H522 lung; 10 µM unless noted 75.3% | A549/ATCC NSCLC; 10 µM 112% | 786-0 renal; 10 µM 101% | COLO 205 colon; 10 µM 125%

O=C(/C=C/c1ccccn1)c1ccccc1
inactive: NCI-H23 lung; 10 µM 83.8% | NCI-H226 lung; 10 µM 86.1% | NCI-H322M lung 88.8% | HOP-62 NSCLC; 10 µM 93.8% | NCI-H460 lung; 10 µM 26.5% | HOP-92 NSCLC; 10 µM 78.3% | A549/ATCC NSCLC; 10 µM 76.3% | 786-0 renal; 10 µM 15.6% | COLO 205 colon; 10 µM 32%
active: NCI-H522 lung; 10 µM unless noted -75.6%

CCO/C=C1\SC(=S)N(c2cccc(O)c2)C1=O
inactive: NCI-H23 lung; 10 µM 106% | NCI-H226 lung; 10 µM 96.1% | NCI-H322M lung 95.8% | HOP-62 NSCLC; 10 µM 97.4% | NCI-H460 lung; 10 µM 106% | 786-0 renal; 10 µM 101% | COLO 205 colon; 10 µM 109%

NC1=C(Cl)C(=O)c2ccccc2C1=O
inactive: NCI-H23 lung; 10 µM 40.7% | NCI-H226 lung; 10 µM 103% | NCI-H322M lung 98.6% | HOP-62 NSCLC; 10 µM 62.4% | NCI-H460 lung; 10 µM 25.3% | HOP-92 NSCLC; 10 µM 96.8% | NCI-H522 lung; 10 µM unless noted 73.6% | A549/ATCC NSCLC; 10 µM 45% | 786-0 renal; 10 µM 106% | COLO 205 colon; 10 µM 95.2%

CCN(CC)c1ccc(NC(C(=O)c2ccccc2)c2ccccc2)cc1 (stereo not given)
inactive: NCI-H23 lung; 10 µM 44.4% | NCI-H226 lung; 10 µM 60.1% | HOP-62 NSCLC; 10 µM 123% | NCI-H460 lung; 10 µM 80.4% | HOP-92 NSCLC; 10 µM 73.7% | NCI-H522 lung; 10 µM unless noted 21.8% | A549/ATCC NSCLC; 10 µM 92.5% | COLO 205 colon; 10 µM 20.5%
active: 786-0 renal; 10 µM -57.1%

COc1cccc2c1C(=O)c1c(O)c3c(c(O)c1C2=O)C[C@@](O)(C(=O)CO)C[C@@H]3OC1CC(N)C(O)C(C)O1 (stereo not given in full)
inactive: NCI-H23 lung; 0.0025 µM 90% | NCI-H23 lung; 1 µM 28.2% | NCI-H23 lung; 2.5 µM 33.1% | NCI-H23 lung; 10 µM 33.3% | NCI-H226 lung; 0.0025 µM 84% | NCI-H226 lung; 2.5 µM 23.1% | HOP-62 NSCLC; 0.0025 µM 88.3% | HOP-62 NSCLC; 2.5 µM 31.5% | NCI-H460 lung; 0.0025 µM 73.4% | HOP-92 NSCLC; 0.0025 µM 85.2% | HOP-92 NSCLC; 2.5 µM 51% | NCI-H522 lung; 0.0025 µM 78.3% | A549/ATCC NSCLC; 0.0025 µM 73% | A549/ATCC NSCLC; 1 µM 33.7% | A549/ATCC NSCLC; 2.5 µM 36.5% | 786-0 renal; 0.0025 µM 84.4% | 786-0 renal; 2.5 µM 26.8% | COLO 205 colon; 0.0025 µM 85.8% | COLO 205 colon; 1 µM 53.8% | COLO 205 colon; 2.5 µM 56.7%
active: NCI-H226 lung; 10 µM -18.3% | HOP-62 NSCLC; 10 µM 6.93% | NCI-H460 lung; 1 µM -31.1% | NCI-H460 lung; 2.5 µM 9.19% | NCI-H460 lung; 10 µM 0.571% | HOP-92 NSCLC; 10 µM -22.8% | NCI-H522 lung; 1 µM -10.4% | NCI-H522 lung; 10 µM -38% | A549/ATCC NSCLC; 10 µM -30.5% | 786-0 renal; 1 µM -14.3% | 786-0 renal; 10 µM 4.5% | COLO 205 colon; 10 µM -47.4%

Oc1ccc(N=Nc2ccccn2)c(O)c1
inactive: NCI-H23 lung; 10 µM 29.2% | NCI-H226 lung; 10 µM 21.1% | NCI-H322M lung 31.6% | HOP-62 NSCLC; 10 µM 15.8% | HOP-92 NSCLC; 10 µM 57.6% | NCI-H522 lung; 10 µM unless noted 29.3% | A549/ATCC NSCLC; 10 µM 17.5% | 786-0 renal; 10 µM 10.3%
active: NCI-H460 lung; 10 µM 8.17% | COLO 205 colon; 10 µM 8.83%
